# Compound activity: PubChem, National Center for Advancing Translational Sciences (NCATS)
# PLK1 PBD block: blocks phosphopeptide binding to human PLK1 polo-box domain. P53350. Plk1 PBD binding of FITC phosphopeptide, fluorescence polarization. Potency, µM, for inactives: max response, negative = inhibition, actives largely listed as inhibitors. 2.8% of 360,000 active. AID 720504; also: series mostly up to about 57 µM; % is scaled to controls: 0 for no effect and ±100 for the full control effect; nearly all actives have a fitted effect of over 65% in size
# Target sequence (P53350 whole entry, looked up, the tested form may be a part): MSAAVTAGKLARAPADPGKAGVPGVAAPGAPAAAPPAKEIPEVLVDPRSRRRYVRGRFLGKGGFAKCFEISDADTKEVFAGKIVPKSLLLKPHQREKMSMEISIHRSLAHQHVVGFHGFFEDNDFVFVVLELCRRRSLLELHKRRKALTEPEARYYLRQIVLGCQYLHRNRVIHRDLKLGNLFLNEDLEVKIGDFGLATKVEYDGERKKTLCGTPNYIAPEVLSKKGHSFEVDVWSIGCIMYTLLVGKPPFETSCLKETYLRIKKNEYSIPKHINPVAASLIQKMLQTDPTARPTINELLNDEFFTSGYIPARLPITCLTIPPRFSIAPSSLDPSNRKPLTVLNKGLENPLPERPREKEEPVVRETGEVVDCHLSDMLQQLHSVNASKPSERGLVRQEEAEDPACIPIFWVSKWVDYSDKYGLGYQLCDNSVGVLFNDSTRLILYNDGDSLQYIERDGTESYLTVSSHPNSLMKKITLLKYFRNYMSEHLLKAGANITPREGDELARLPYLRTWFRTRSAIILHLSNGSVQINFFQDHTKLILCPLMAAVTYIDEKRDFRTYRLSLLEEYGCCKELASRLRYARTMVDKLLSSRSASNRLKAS
# KAT2A inh: inhibitors of human GCN5L2 histone acetyltransferase; 0.21% of 390,000 active; Q92830; AID 504327; GCN5L2 HAT assay, ThioGlo1 CoA-SH fluorescence; Potency, µM (highest dose often 58.9 µM), without a hit: top-dose activity change, negative = inhibition, actives largely listed as inhibitors; also: % is scaled to controls: 0 for no effect and ±100 for the full control effect
#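 Enzyme at 20nM final was mixed with library compounds for 15 min at room temperature. Peptide H3(1-25) at 75uM, acetyl-CoA at 70uM and ThioGlo1 at 50uM were then added. Plates were read immediately and after 20 min (Ex340nm/Em540nm).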
# ALOX12 inh: ALOX12 (human) lipoxygenase inhibition. P18054. purified 12hLO, xylenol orange hydroperoxide absorbance. Potency, µM (highest dose often 108 µM), for the others: at the highest dose activity change, negative = inhibition, most hits filed as inhibitors. 1.1% of 580,000 active; also: % is scaled to controls: 0 for no effect and ±100 for the full control effect
#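 Purified human 12hLO at 150 nM in 25 mM Hepes, 0.01% Triton X-100, pH 7.0, preincubated 15 min at room temperature with compound. Reaction started with 40 uM arachidonic acid, 30 min at room temperature. Hydroperoxide measured by Fe-xylenol orange, 573/405 nm absorbance ratio.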
# VDR inh: blocks the human vitamin D receptor; P11473; VDR-SRC2-3 peptide fluorescence polarization, 2 h; Potency, µM, for inactives: max response, negative = inhibition, actives largely listed as inhibitors; 0.93% of 400,000 active; AID 504847; also: % is scaled to controls: 0 for no effect and ±100 for the full control effect
#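 Fluorescence polarization assay measuring small-molecule disruption of VDR binding to the coregulator peptide SRC2-3. Compounds were pin-transferred (23 nl) into the reagent mix and incubated 2 h at room temperature before reading.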
# VDR inh confirm: confirmation of human vitamin D receptor inhibitors. VDR-coactivator inhibition assay, qHTS confirmation. AID 602199. Potency, µM, actives largely listed as inhibitors. shares compounds with VDR inh. 89% of 840 active
# VDR FP fluor: confirmation of human VDR-coactivator binding inhibitors, fluorescein label. shares compounds with VDR inh. VDR-coactivator binding, fluorescein fluorescence polarization. Potency, µM (series often up to 57.1 µM), inactives show at the top dose activity change, negative = inhibition, usual class: inhibitors. 48% of 840 active. AID 602200
# VDR bla reporter: confirmation of human vitamin D receptor inhibitors in reporter cells; AID 602202; shares compounds with VDR inh; 23% of 840 active; Potency, µM (series often up to 46.1 µM), inactives show top-dose activity change, negative = inhibition, actives largely listed as inhibitors; VDR beta-lactamase reporter cells, FRET ratio; cells co-treated with VDR agonist LG190178; also: % is scaled to controls: 0 for no effect and ±100 for the full control effect
# VDR cytotox: counter-screen for vitamin D receptor inhibitors: cytotoxicity; shares compounds with VDR inh; cytotoxicity counter-screen, cell viability, qHTS; Potency, µM (titrated, usually from 48.3 µM), for inactives: at the highest dose activity change, negative = cytotoxicity, hits mostly cytotoxic; 18% of 840 active; AID 602204;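 also: plate controls were DMSO for no effect and high-concentration cycloheximide for full effect; nearly all actives have a fitted effect of over 75% in size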
# Active calls of the source: *; ? = inconclusive; / = no result given; ! = not active in a repeat; [ ] = another dose, or the depositor's remark. Hits are enriched below; roughly 3% of the tested compounds scored in any of these assays. Calls follow the shape of the dose curve; as a rule, active = well fitted curve in the direction sought with a large enough effect; inconclusive = small, poorly fitted or top-dose-only effect, or another doubt; inactive = no such curve, though single readings can be large; an effect the other way counts as inactive or inconclusive. Potency is read from the fitted curve at half-maximal effect.
SMILES,PLK1 PBD block,KAT2A inh,ALOX12 inh,VDR inh,VDR inh confirm,VDR FP fluor,VDR bla reporter,VDR cytotox
O=C(/C=C/c1ccc(Cl)cc1Cl)c1cc(Cl)ccc1O,/,/,-68.9%,/,/,/,/,/
O=C(Oc1ccccc1/C=C\C(=O)c1cc2ccccc2o1)c1cccc(F)c1,-13.0%,-2.8%,-10.3%,28.2µM*,10.6*,?,?,?
O=C(O)CN1C(=O)/C(=C\c2cc(Br)ccc2OCc2ccc(Cl)cc2Cl)SC1=S,11.9µM*,?,/,44.7µM*,16.8*,17.8µM*,12.4%,?
COc1ccc(Oc2coc3cc(OC(=O)c4ccc5c(c4)OCO5)ccc3c2=O)cc1,/,/,117.6%,/,/,/,/,/
COc1ccc(C(=O)Nc2ccc(C)c3ncccc23)c(OC)c1,/,/,0.1%,/,/,/,/,/
COc1ccccc1NS(=O)(=O)c1cc(NC(=O)c2cccs2)ccc1N1CCCC1,5.32µM*,-23.1%,?,22.4µM*,5.97*,?,10.4%,0.5%
O=[N+]([O-])c1ccc(/C=C2\CCC(C3=CCCC3)=C2N2CCOCC2)cc1,-19.3%,-5.8%,?,?,?,?,?,-2.3%
Cc1cc(C(Br)(Br)Br)nc2ccccc12,/,/,/,/,14.1*,14.1µM*,13µM*,16.8µM*
CC(=O)N(C1=C(Cl)C(=O)c2ccccc2C1=O)C1CCCCC1,3.77µM*,31.6µM*,1.78µM*,14.1µM*,11.9*,14.1µM*,5.8µM*,?
CC1(CCCCN2CCOCC2)COc2ccc(C(=O)NCc3ccccc3)cc2N1 (stereo not given),/,/,-2.4%[176 µM],/,/,/,/,/
Cc1noc2c(NCCCn3ccnc3)cc(-c3ccccc3)nc12,/,/,68.3%[176 µM],/,/,/,/,/
O=C(NCC1Cn2cccc2C(=O)N1Cc1ccccc1)c1ccc2ccccc2n1 (stereo not given),/,/,55.8%,/,/,/,/,/
COc1ccc([N+](=O)[O-])c(S(=O)(=O)c2ccccc2)n1,9.47µM*,-1.9%,-159.8%,31.6µM*,15*,?,18.4µM*,16.4µM*
NC(=O)COc1ccc(C(=O)/C=C2/C(=O)Nc3ccccc32)cc1,?,3.2%,-6.8%,?,?,?,23.9%,18.7%
Cc1ccc(C(C[N+](=O)[O-])n2nc(C)cc2C)cc1 (stereo not given),16.8µM*,-5.8%,0.0%,79.4µM*,13.4*,8.91µM*,?,?
[O-]/[N+](=C\c1ccncc1)c1ccc(Br)cc1,21.2µM*,-11.4%,/,44.7µM*,9.47*,?,6.0%,2.0%
Cc1ccccc1CS(=O)(=O)c1nnc([C@H](Cc2ccccc2)NC(=O)OC(C)(C)C)o1,7.52µM*,?,6.6%,20µM*,5.97*,3.55µM*,?,?
Cc1cc(C)c(C#N)c(=N)o1,4.74µM*,-6.4%,?,44.7µM*,?,?,-21.5%,4.4%
CCCOc1ccc(/C=C/c2[nH]c(=O)[nH]c(=O)c2[N+](=O)[O-])cc1OCC,-1.1%,-10.8%,-7.2%,-13.0%,/,/,/,/
O=C(c1cccs1)c1no[n+]([O-])c1C(=O)c1cccs1,?,-0.5%,/,44.7µM*,6.31*,3.55µM*,2.59µM*,2.99µM*
CN1CC(=O)N(C2CCC2)Cc2c(NCc3ccc(F)cc3)ncnc21,/,/,-2.8%[6.33 µM],/,/,/,/,/
O=C(O)CCC(=O)CCC(=O)c1ccc(Cl)cc1,-7.3%,-3.2%,-24.7%,?,/,/,/,/
O=C(CSC1=NCCS1)c1ccc2c(c1)OCCO2,/,/,51.0%,/,/,/,/,/
CCN(CC)c1ccc(NC(=O)c2ccccc2Br)cc1S(=O)(=O)Nc1ccccc1OC,1.5µM*,?,35.5µM*,22.4µM*,2.99*,2.82µM*,21.9%,23.4%
CC(C)N(CCC(=O)c1ccc2ccccc2c1)Cc1ccccc1,3.36µM*,?,35.5µM*!,5.01µM*,15*,7.08µM*,?,?
SMILES,PLK1 PBD block,KAT2A inh,ALOX12 inh,VDR inh,VDR inh confirm,VDR FP fluor,VDR bla reporter,VDR cytotox
O=C1c2ccccc2CCC1CNCCc1ccc(O)cc1 (stereo not given),/,2.9%,-1.8%,2.82µM*,14.1*,28.2µM*,?,?
O=C(CCN1CCN(c2ccccc2F)CC1)c1ccc(Br)cc1,8.44µM*,-9.9%,/,17.8µM*,16.8*,?,?,?
COc1cccc(-c2nc(-c3cc4cccc(C)c4nc3OC)no2)c1,/,/,-4.2%,/,/,/,/,/
N#Cc1cccc(CNS(=O)(=O)Cc2ccccc2)c1,/,/,13.9%,/,/,/,/,/
CN1C(=O)C(Cl)(Cl)C(=O)c2ccccc21,11.9µM*,-10.3%,/,3.98µM*,3.36*,?,2.9%,-0.9%
CC1(C)Cc2c(C#N)c(Nc3ccccc3)n3c(SCC(=O)N4CCCCC4)nnc3c2CO1,/,/,-26.8%,/,/,/,/,/
O=C1CC(=O)N(Cc2cccs2)C(=O)N1,-19.6%,4.2%,-11.2%,?,/,/,/,/
COc1ccc(C2/C=C\CC(NC(=O)OCC3c4ccccc4-c4ccccc43)CC(=O)N2Cc2cccc(F)c2)cc1 (stereo not given),/,5.4%,/,-6.8%,/,/,/,/
CC1=C(C)CS(=O)N(S(=O)(=O)c2ccccc2)C1 (stereo not given),1.5µM*,1.2%,-19.5%,3.16µM*,3.77*,?,7.6%,0.5%
C=CCn1c(O)c(C2=c3ccccc3=NC2=O)c2ccccc21,16.8µM*,-5.6%,-14.2%,20µM*,16.8*,?,?,?
CCOC(=O)COc1ccc(Br)cc1/C=C\c1[nH]c(=O)[nH]c(=O)c1[N+](=O)[O-],-20.4%,-4.3%,-13.7%,22.4µM*,4.23*,3.16µM*,?,?
CC(=O)Nc1sc(N/N=C\c2ccccc2F)nc1-c1cccs1,-11.6%,-8.7%,-15.5%,50.1µM*,2.38*,2.24µM*,28.5%,?
CSc1cccc(NC(=O)NC(c2ccccc2)c2nnc(-c3ccccc3Cl)o2)c1 (stereo not given),/,/,38.8%,/,/,/,/,/
O=C1/C(=C/c2cccnc2)CCC/C1=C\c1cccnc1,-12.7%,-2.0%,-12.8%,50.1µM*,12.6*,20µM*,5.8µM*,15µM*
O=C(Nc1ccccc1Br)C1CC2CCC1C2 (stereo not given),/,/,-26.3%,/,/,/,/,/
CCCCCSc1nncc(=O)[nH]1,-8.6%,25.1%,-23.4%,8.0%,/,/,/,/
Cc1cccc(CC(CC(=O)O)C(=O)O)c1 (stereo not given),/,/,-4.5%,/,/,/,/,/
CCc1cc2c(N3CCCC(C(=O)NCc4ccc(F)cc4)C3)ncnc2s1 (stereo not given),/,/,-13.6%,/,/,/,/,/
COC(=O)c1c(NC(=O)/C=C/C(=O)O)sc(C)c1-c1ccc(C)cc1,-19.1%,-0.1%,?,?,/,/,/,/
